Measured values taken from PubChem BioAssay.

assay: binders of probe aFGF10 on microarray, primary screen, stem cell growth factor project, biochemical, small-molecule microarray, fluorescence 635/667 (AID 1071); conditions: higher = more signal;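 further: score merges 667 nm spot intensity and signal to noise from triplicate slides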

Row | Structure (SMILES) | composite z-score
1 | C=CCC(OC(C)=O)[C@@H]1[C@@H](N(Cc2cc3ccccc3o2)C(=O)Cc2ccc(OC)cc2)c2cc(OCCCO)ccc2N1C(=O)c1ccc2ccccc2n1 (some centres undefined) | 0.176
2 | C=C(COC)/C(=C/C[C@@H](OC(C)=O)c1ccccc1OCCO)c1cnc2ccccc2c1 | 0.339
3 | Cc1ccc(S[C@]2(C(=O)NCC(F)(F)F)CC(=O)N(Cc3ccccc3C(F)(F)F)[C@@H]2c2ccc(CO)cc2)cc1 | -0.0379
4 | C=CCC(OC(C)=O)[C@@H]1[C@@H](N(Cc2cccc3ccccc23)C(=O)Cc2ccc(OC)cc2)c2cc(OCCCO)ccc2N1C(=O)c1ccc2ccccc2c1 (some centres undefined) | 0.113
5 | COc1ccc([Si](C)(C)[C@@H]2[C@@H](CC(=O)N(CCO)Cc3ccccc3)O[C@]3(C(=O)N(Cc4ccc(N5C(=O)c6cccc7cccc5c67)cc4)c4ccccc43)[C@H]2C)cc1 | 0.181
6 | COC(=O)[C@@]1(Cc2ccc(OC)cc2)[C@H]2c3cc(C(=O)N(C)C)[nH]c3C[C@H]2CN1C(=O)c1ccccc1 | 0.304
7 | CCOc1cc(C(O)C2C=CC3C(=O)N(c4ccccc4)C(=O)C3N2Nc2ccccc2F)ccc1O (centres undefined) | 0.334
8 | O=C1O[C@@H](c2ccccc2)[C@@H](c2ccccc2)N2[C@@H](c3ccc(OCCO)cc3)[C@]3(C(=O)Nc4ccc(C#CC5(O)CCCCCC5)cc43)[C@@H](C(=O)O)[C@H]12 | 0.635
9 | COc1ccc(C(=O)Nc2ccc(CN3C(=O)[C@@]4(O[C@@H](CCn5cc(CCO)nn5)[C@H]([Si](C)(C)c5ccc(OC)cc5)[C@H]4C)c4ccccc43)cc2)cc1 | 0.462
